Data published in PubChem BioAssay (NCI).
This is part of a sample that, as a whole, favours compounds with a hit. Of some 83,000 tested, about 20% had one in any assay.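 Step 1: grow cells in 96-well plates. Step 2: add test compound at a single concentration. Step 3: incubate 48 h. Step 4: record percent growth.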 Unmarked numbers belong to inactive results. Activity calls are given as the source filed them. How the source made its calls: active means growth percent below 10; inactive means the rest.

Key:
Experiment in all cases: NCI-60 one-dose screen, 48 h (100 = growth as untreated, 0 = no growth, -100 = all killed)
Details in all cases: 10 µM unless noted
T-47D breast = system: T-47D breast
BT-549 breast = system: BT-549 breast
MDA-MB-435 melanoma = system: MDA-MB-435 melanoma
SW-620 colon = system: SW-620 colon
HCT-116 colon = system: HCT-116 colon
HCC-2998 colon = system: HCC-2998 colon
KM12 colon = system: KM12 colon
MCF7 breast = system: MCF7 breast

Row | SMILES | growth (T-47D breast) | growth (BT-549 breast) | growth (MDA-MB-435 melanoma) | growth (SW-620 colon) | growth (HCT-116 colon) | growth (HCC-2998 colon) | growth (KM12 colon) | growth (MCF7 breast)
1 | CCOC(=O)C1=C(c2ccccc2)N=C2N(c3ccccc3)N=C(C(C)=O)N2C1c1ccc(Br)cc1 (stereo not drawn) | 79.8% | 98.3% | 101% | 97% | 84.7% | 103% | 94.9% | 
2 | Oc1cccc2c1NCCC2 | 22.1% | 39.1% | 15.4% | 19.9% | 8.94% (active) | 32.8% | 20.7% | 
3 | COc1ccc(-c2ccc(-c3ccc(C(=N)N)nc3)s2)cc1 | -31.1% (active) | 84% | -95.8% (active) | -65.7% (active) | -60.4% (active) | -44.9% (active) |  | 
4 | COc1ccc(C2CC(=O)Oc3c(OC)c4c(c(OC)c32)OCO4)cc1 (stereo not drawn) | 103% | 87.6% | 56.8% | 89.7% | 96.9% | 97% | 88.1% | 
5 | Cc1cccc(C)c1NC(=O)Nc1ccccc1 | 109% | 116% | 105% | 54.1% | 61.9% | 99.6% | 102% | 
6 | Cn1nc(-c2ccc(Cl)cc2)nc2c(=O)n(C)c(=O)nc1-2 | -43.2% (active) | -46.5% (active) | -45.8% (active) | -33.2% (active) | -37.7% (active) | -70.2% (active) | -15.3% (active) | 
7 | N#CC1=C(N)Oc2c(ccc3ccccc23)C1c1cc2ccccc2n2nnnc12 (stereo not drawn) | 25% | 16.2% | -27.7% (active) | 9.58% (active) | -5.37% (active) | 46.9% |  | 
8 | CCN1CCN(C(=O)[C@]23CC[C@@H](C)[C@H](C)[C@@H]2C2=CC[C@@H]4[C@@]5(C)C/C(=C/c6ccncc6)C(=O)C(C)(C)[C@@H]5CC[C@@]4(C)[C@]2(C)CC3)CC1 | 27.1% | 52.2% | -51.1% (active) | -22.6% (active) | -51.9% (active) | -28.9% (active) | 5.49% (active) | 
9 | COc1cccc(CNc2nnc(C)c(C)n2)c1O | 94% | 101% | 111% | 109% | 100% | 96.4% | 107% | 
10 | COCCNC(=O)Cc1cc(-c2ccc(Cl)cc2)n(-c2ccccc2)c1C | 56.3% | 83.5% | 93.7% | 94.9% | 80.4% | 99.3% | 91.7% | 88.6%
11 | COc1cc(-c2c(-c3ccccc3)c[nH]c2C(=O)NCCCO)c(OC)c2c1OCO2 | 90.9% | 106% | 104% | 102% | 106% | 110% | 125% | 
12 | COc1cc(NC(=O)c2cncnc2Nc2ccc3c(ccn3Cc3cccc(F)c3)c2)cc(OC)c1 | 70.9% | 68.1% | -4.76% (active) | 29.6% | 44.5% | 72.9% | 34.8% | 
13 | COc1ccc(C(=O)/C=C/c2ccc(C)cc2)cc1S(N)(=O)=O | 94.1% | 64.1% | 88.3% | 21.9% | 9.96% (active) | 99% | 44.3% | 
14 | COC(=O)c1c(C(=O)OC)c2ccc3c4ncccc4ccc3n2c1C(=O)c1ccc(C)cc1 | 54.4% | 88.1% | 102% | 98.8% | 95.6% | 107% | 97% | 86.2%
15 | CCOc1cc(\C=N/N=C(N)/C(N)=N\N=C/c2ccc(O)c(OCC)c2)ccc1O | 47.4% | 93.1% | 98.7% | 108% | 99.6% | 98.6% | 101% | 
16 | O=c1c(/C=C/c2c(O)ccc3ccccc23)nnc2sc(-c3cccc([N+](=O)[O-])c3)nn12 | 33.6% | 65.1% | 47.5% | 32.5% | 10.5% | 60.9% | 37.2% | 
17 | C=C1CC[C@@H]2[C@](C)(COC(C)=O)[C@H](OC(C)=O)CC[C@@]2(C)[C@@H]1CC(Nc1ccc(S(=O)(=O)Nc2nccc(C)n2)cc1)C1=CCOC1=O (stereo partly drawn) | 69.1% | -2.66% (active) | 0.231% (active) | -49.6% (active) | -32.2% (active) | 68.2% | 13.2% | 
18 | CCOC(=O)CSc1nc2sc3c(c2c(=O)n1-c1ccccc1)CCCCC3 | 94.4% | 110% | 107% | 98.1% | 97.3% | 114% | 104% | 
19 | COc1c(O[C@@H]2OC(CO)[C@H](O)[C@H](O)C2O)cc2oc3cc(O)c(CC=C(C)C)c(O)c3c(=O)c2c1CC=C(C)C (stereo partly drawn) | 70.8% | 102% | 94.3% | 104% | 88.8% | 95.9% | 106% | 
20 | N#Cc1nn(-c2ccccn2)c(N)c1C#N | 84.1% | 98.3% | 101% | 115% | 87.7% | 106% | 101% | 
21 | CN1CCN(Cc2ccc(NC(=O)c3cncc(C#Cc4c(N)ncc5cc(F)ccc45)c3)cc2C(F)(F)F)CC1 | 77% | 56.6% | 26.4% | -53.1% (active) | -78.7% (active) | 51.4% | 5.8% (active) | 
22 | Cn1cc(-c2ccc3c(Nc4cccc(NC(=O)Nc5cccc(F)c5)c4)ncnc3c2)cn1 | 21.5% | 47.4% | 57.8% | 57.7% | 25.5% | 83.3% | 20.4% | 
23 | COc1cc(/C=N/NC(=O)c2ccc3nc(-c4ccc(Cl)cc4)[nH]c3c2)cc(OC)c1OC | 15.9% | 70.7% | 64% | 78.7% | 36.2% | 80% |  | 
24 | CC1(C)CC[C@]2(CO)CC[C@]3(C)C(=CC[C@@H]4[C@@]5(C)CCNCC(C)(C)[C@@H]5CC[C@]43C)[C@@H]2C1 | 56.3% | 90.1% | 41.6% | 21% | 55.5% | -60.8% (active) | 34.7% | 
25 | N#C/C(=N\Nc1ccccc1)C(=O)Nc1cc(-c2ccccc2)nn1-c1ccccc1 | 9.7% (active) | 16.2% | 30.3% | 20.2% | 16.1% | 40.7% | 36.8% | 
26 | COc1ccc2c(O)cc3c(c2c1)[C@H](CCl)CN3C(=O)c1cc2cc(NC(=O)CCN3CCOCC3)ccc2[se]1 | -21.4% (active) | -72.8% (active) | -67.5% (active) | -41.4% (active) | -55.1% (active) | -88.3% (active) |  | 
27 | COc1cc(OCc2cccc(-c3ccccc3)c2C)cc(OC)c1CN1CCCCC1C(=O)NCCOCCOCCN (stereo not drawn) | 71.2% | 84.7% | -72.8% (active) | 61.2% | 22.8% | 88% | 78.9% | 
28 | N#C/C(Sc1nc2sc3c(c2c(=O)n1Cc1ccccc1)CCCC3)=C1/SC=C(c2ccc(Cl)cc2)N1c1ccccc1 | 91.5% | 101% |  | 89.9% | 83.5% | 87.2% | 95.8% | 82.5%
29 | C=CCNc1nc(O)c(/C=C2\C=Nc3ncccc32)s1 | -8.68% (active) | -29.5% (active) |  | 7.39% (active) | 6.31% (active) | 44.6% | 7.86% (active) | 3.5% (active)
30 | O=C1/C(=C/c2cccc(Br)c2)COc2ccc(O)c(O)c21 | -14.3% (active) | -19.2% (active) |  | -25.1% (active) | -51% (active) | -58.8% (active) | -60.9% (active) | 6.49% (active)
